We go through 34 molecules from PubChem BioAssay AID588432 (Broad Institute, 2011).

Values without a mark were called inactive.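 How the source made its calls: active means luciferase inhibitors whose fitted dose curve gives a half-maximal potency within ten times the top tested dose; inconclusive means flat curve with 30 to 70% inhibition, or a poor fit; inactive means the rest.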

The test is described as follows: luciferase inhibitors in kinase-free ADP detection – biochemical, luminescence, cherry-pick, set 04, artefact control for Dyrk1A inhibitor project, dose response (AID 588432). Conditions: ADP-Glo luminescence without kinase, luciferase artifact; series mostly up to 12 µM; activity change, negative = inhibition: at the top concentration. (ADP-Glo turns the ADP formed in a reaction into a luminescent signal.)
`CN(Cc1cccs1)c1ncnc2ccc(-c3ccc4c(c3)OCO4)cc12`: the “activity change, negative = inhibition” value is -1.74%.

As for `Cc1c(-c2ccnc(NCc3cccnc3)n2)sc(=O)n1C`, the “activity change, negative = inhibition” value is 2.54%.

As for `Cc1ccsc1CN(C)c1ncnc2ccc(-c3ccoc3)cc12`, the “activity change, negative = inhibition” value is -6.33%.

For `Clc1ccc(CNc2ccnc(-c3ccc4[nH]ncc4c3)n2)cc1Cl`, the “activity change, negative = inhibition” value was -2.95%.

Turning to `c1nc(NCC2CCCC2)c2cc(-c3ccc4c(c3)OCO4)ccc2n1`, the “activity change, negative = inhibition” value is 2.52%.

As for `CN(C)c1ccc(-c2nccc(NCc3cccs3)n2)cc1`, the “activity change, negative = inhibition” value was -2.05%.

In the case of `c1cncc(CNc2ncncc2-c2ccc3c(c2)OCO3)c1`, the “activity change, negative = inhibition” value was -1.1%.

Regarding `Clc1ccccc1-c1ccc2ncnc(NCc3ccc4c(c3)OCO4)c2c1`, the “activity change, negative = inhibition” value was -4.77%.

As to `c1cncc(CNc2ccnc(-c3ccc4[nH]ncc4c3)n2)c1`, the “activity change, negative = inhibition” value is 4.93%.

Consider `Cc1c(-c2ccnc(NCc3ccc(Cl)cc3)n2)sc(=O)n1C`, for which the “activity change, negative = inhibition” value is 3.38%.

Consider `CCCNc1ncnc2ccc(-c3ccc4c(c3)OCO4)cc12`, for which the “activity change, negative = inhibition” value is -1.35%.

With `c1csc(CCNc2ncnc3ccc(-c4ccc5c(c4)OCO5)cc23)c1`, the “activity change, negative = inhibition” value was 0.153%.

As to `CN(Cc1nccs1)c1ncnc2ccc(-c3ccc4c(c3)OCO4)cc12`, the “activity change, negative = inhibition” value is 3.29%.

Consider `Cc1csc(CNc2ncnc3ccc(-c4ccc5c(ccn5C)c4)cc23)c1`, for which the “activity change, negative = inhibition” value was -1.83%.

For the molecule `FC(F)(F)c1cc(Br)cc(Nc2nccc(-c3ccc4c(c3)OCO4)n2)c1`, the “activity change, negative = inhibition” value is 0.301%.

On to `c1cncc(CNc2nccc(-c3ccc4cn[nH]c4c3)n2)c1`, for which the “activity change, negative = inhibition” value is 0.513%.

With `COc1ccc(-c2ccnc(NCc3ccc(Cl)c(Cl)c3)n2)cc1OC`, the “activity change, negative = inhibition” value was 1.42%.

As to `c1csc(CNc2ncnc3ccc(-c4ccc5c(c4)OCO5)cc23)n1`, the “activity change, negative = inhibition” value is 1.31%.

On to `CCN1/C(=C/C(C)=O)Sc2ccc(OC)cc21`, for which the “activity change, negative = inhibition” value was -1.71%.

For `c1cncc(CNc2ccnc(-c3ccc4cn[nH]c4c3)n2)c1`, the “activity change, negative = inhibition” value is -1.39%.

On to `c1nc(NCC2CCCOC2)c2cc(-c3ccc4c(c3)OCO4)ccc2n1` (centres undefined), for which the “activity change, negative = inhibition” value is -4.69%.

Turning to `Clc1ccc(CNc2nccc(-c3ccc4c(c3)OCO4)n2)cc1Cl`, the “activity change, negative = inhibition” value is 4.9%.

On to `Clc1ccc(CNc2nccc(-c3ccc4c(c3)OCCO4)n2)cc1Cl`, for which the “activity change, negative = inhibition” value is 7.14%.

In the case of `Clc1ccc(CNc2ncncc2-c2ccc3c(c2)OCO3)cc1`, the “activity change, negative = inhibition” value is 4.88%.

On to `c1cncc(CNc2cc(-c3ccc4c(c3)OCO4)ncn2)c1`, for which the “activity change, negative = inhibition” value is -0.561%.

Regarding `Cn1ccc2cc(-c3ccc4ncnc(NCc5ccc6c(c5)OCO6)c4c3)ccc21`, the “activity change, negative = inhibition” value is 3.02%.

As to `Cc1noc(CN(C)c2ncnc3ccc(-c4ccc5c(c4)OCO5)cc23)n1`, the “activity change, negative = inhibition” value was -2.83%.

Consider `Clc1cccc(-c2ccc3ncnc(NCc4ccc5c(c4)OCO5)c3c2)c1`, for which the “activity change, negative = inhibition” value is 5.1%.

Turning to `O=[N+]([O-])c1cc(Nc2nccc(-c3ccc4c(c3)OCO4)n2)cc(C(F)(F)F)c1`, the “activity change, negative = inhibition” value is 2.67%.

In the case of `c1coc(CCNc2ncnc3ccc(-c4ccc5c(c4)OCO5)cc23)c1`, the “activity change, negative = inhibition” value is -5.27%.

For the molecule `COc1cc(-c2ccc3ncnc(NCCc4cnc[nH]4)c3c2)cc(OC)c1OC`, the “activity change, negative = inhibition” value was -4.12%.

Take `Cc1ccsc1CN(C)c1ncnc2ccc(-c3ccc(CO)o3)cc12`: the “activity change, negative = inhibition” value was -3.09%.

`Clc1cc(Cl)cc(CNc2ncncc2-c2ccc3c(c2)OCO3)c1`: the “activity change, negative = inhibition” value is 4.88%.

For the molecule `CS(=O)(=O)CCNCc1ccc(-c2ccc3ncnc(Nc4ccc(OCc5cccc(F)c5)c(Cl)c4)c3c2)o1`, the “activity change, negative = inhibition” value is 3.19%.
